Laboratory results: PubChem BioAssay AID1159580 (chemical genetic matrix, 2015)
About 2,000 (36%) of roughly 5,500 compounds were called active. About 18% were inconclusive and are not listed. Cut-off read from the data, not from the text of the source: active = normalized growth mostly below about 0.91 (no sharp cut-off); inconclusive = no clear call, values can overlap the other calls; inactive = mostly above about 0.92. This is one part of the list.

Test: chemical genetic growth profiling, strain panel (AID 1159580);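 note: tested at 20 µM; growth read once vehicle control cultures reached saturation at 30 °C; 1 = growth at the plate median or of vehicle wells; lower values mean less growth of the strain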
Settings: S. cerevisiae deletion strains, growth OD
[1] = locus YAL040C, strain CLN3, stronger effect = lower value
[2] = locus YER002W, strain NOP16, stronger effect = lower value
[3] = locus YGR078C, strain PAC10, stronger effect = lower value
[4] = locus YMR307W, strain GAS1, stronger effect = lower value
[5] = locus YNL175C, strain NOP13, stronger effect = lower value
[6] = locus YNL197C, strain WHI3, stronger effect = lower value
[7] = locus YNL224C, strain SQS1, stronger effect = lower value
[8] = locus YOR083W, strain WHI5 (second series), stronger effect = lower value

Measured: normalized growth

COC1=C(OC)C(=O)c2ccccc2C1=O
active: locus YDR363W, strain ESC2, stronger effect = lower value 0.734 | [4] 0.886 | locus YNL153C, strain GIM3, stronger effect = lower value 0.703
inactive: [1] 0.962 | [2] 0.985 | [3] 0.995 | locus YJR075W, strain HOC1, stronger effect = lower value 0.998 | locus YMR263W, strain SAP30, stronger effect = lower value 1.02 | [5] 0.978 | [6] 0.941 | [7] 0.977 | [8] 0.883

O=C1C=CC(=O)c2ccccc21
inactive: locus YER111C, strain swi4, stronger effect = lower value 0.917 | locus YJL129C, strain trk1, stronger effect = lower value 0.951
active: locus YAL021C, strain ccr4, stronger effect = lower value 0.0676 | locus YAL026C, strain drs2, stronger effect = lower value 0.0697 | locus YAL030W, strain snc1, stronger effect = lower value 0.0571 | locus YBL061C, strain skt5, stronger effect = lower value 0.0618 | locus YBR009C, strain hhf1, stronger effect = lower value 0.064 | locus YBR023C, strain chs3, stronger effect = lower value 0.0634 | locus YBR171W, strain sec66, stronger effect = lower value 0.0895 | locus YBR231C, strain swc5, stronger effect = lower value 0.0652 | locus YBR279W, strain paf1, stronger effect = lower value 0.0871 | locus YCL011C, strain gbp2, stronger effect = lower value 0.0594 | locus YCL016C, strain dcc1, stronger effect = lower value 0.0722 | locus YCL061C, strain MRC1, stronger effect = lower value 0.0703 | locus YCL069W, strain vba3, stronger effect = lower value 0.0688 | locus YCR088W, strain abp1, stronger effect = lower value 0.0699 | locus YDL005C, strain med2, stronger effect = lower value 0.0758 | locus YDL040C, strain nat1, stronger effect = lower value 0.0706 | locus YDR001C, strain nth1, stronger effect = lower value 0.0722 | locus YDR069C, strain doa4, stronger effect = lower value 0.0698 | locus YDR137W, strain rgp1, stronger effect = lower value 0.288 | locus YDR159W, strain sac3, stronger effect = lower value 0.36 | locus YDR195W, strain ref2 0.13 | locus YDR297W, strain sur2, stronger effect = lower value 0.0592 | locus YDR334W, strain swr1, stronger effect = lower value 0.0769 | locus YDR335W, strain msn5, stronger effect = lower value 0.0683 | locus YDR392W, strain spt3, stronger effect = lower value 0.109 | locus YEL003W, strain gim4, stronger effect = lower value 0.0565 | locus YEL037C, strain rad23, stronger effect = lower value 0.0781 | locus YEL061C, strain CIN8 (second series), stronger effect = lower value 0.0717 | locus YER015W, strain faa2, stronger effect = lower value 0.0627 | locus YER016W, strain bim1, stronger effect = lower value 0.0642 | locus YER155C, strain BEM2 (second series), stronger effect = lower value 0.107 | locus YFR010W, strain ubp6, stronger effect = lower value 0.0794 | locus YGL167C, strain pmr1, stronger effect = lower value 0.0772 | locus YGL173C, strain kem1, stronger effect = lower value 0.0709 | locus YGL227W, strain vid30, stronger effect = lower value 0.0707 | locus YGL240W, strain doc1, stronger effect = lower value 0.0798 | locus YGL253W, strain hxk2, stronger effect = lower value 0.0667 | locus YHR013C, strain ard1, stronger effect = lower value 0.138 | locus YHR027C, strain rpn1, stronger effect = lower value 0.0646 | locus YHR030C, strain SLT2, stronger effect = lower value 0.102 | locus YHR079C, strain IRE1, stronger effect = lower value 0.12 | locus YHR142W, strain chs7, stronger effect = lower value 0.0814 | locus YJL092W, strain hpr5, stronger effect = lower value 0.074 | locus YJL095W, strain BCK1 (second series), stronger effect = lower value 0.0589 | locus YJL095W, strain BCK1, stronger effect = lower value 0.116 | locus YJL115W, strain asf1, stronger effect = lower value 0.0842 | locus YJL154C, strain vps35, stronger effect = lower value 0.0701 | locus YJL164C, strain tpk1, stronger effect = lower value 0.0603 | locus YJL166W, strain qcr8, stronger effect = lower value 0.0677 | locus YJL187C, strain SWE1, stronger effect = lower value 0.0597 | locus YJR066W, strain TOR1, stronger effect = lower value 0.116 | locus YKL160W, strain elf1, stronger effect = lower value 0.0712 | locus YKR026C, strain gcn3, stronger effect = lower value 0.0708 | locus YKR091W, strain srl3, stronger effect = lower value 0.0627 | locus YLL001W, strain dnm1, stronger effect = lower value 0.071 | locus YLL026W, stronger effect = lower value 0.0579 | locus YLL041C, strain sdh2, stronger effect = lower value 0.0596 | locus YLR027C, strain aat2, stronger effect = lower value 0.0574 | locus YLR113W, strain HOG1, stronger effect = lower value 0.135 | locus YLR221C, strain rsa3, stronger effect = lower value 0.0579 | locus YLR258W, strain gsy2, stronger effect = lower value 0.0611 | locus YLR262C, strain YPT6 (second series), stronger effect = lower value 0.0853 | locus YLR320W, strain mms22, stronger effect = lower value 0.0864 | locus YLR342W, strain FKS1, stronger effect = lower value 0.0683 | locus YLR357W, strain rsc2, stronger effect = lower value 0.137 | locus YLR370C, strain arc18, stronger effect = lower value 0.0746 | locus YLR384C, strain iki3, stronger effect = lower value 0.0643 | locus YML120C, strain ndi1, stronger effect = lower value 0.827 | locus YMR058W, strain fet3, stronger effect = lower value 0.0712 | locus YMR125W, strain sto1, stronger effect = lower value 0.0829 | locus YMR129W, stronger effect = lower value 0.0615 | locus YMR205C, strain PFK2, stronger effect = lower value 0.092 | locus YMR231W, strain pep5, stronger effect = lower value 0.0667 | locus YNL071W, strain lat1, stronger effect = lower value 0.0615 | locus YNL183C, strain NPR1, stronger effect = lower value 0.338 | locus YNL209W, strain ssb2, stronger effect = lower value 0.0608 | locus YNL248C, strain rpa49, stronger effect = lower value 0.0841 | locus YNL322C, strain KRE1 (second series), stronger effect = lower value 0.0674 | locus YNR049C, strain mso1, stronger effect = lower value 0.0752 | locus YOR001W, strain rrp6, stronger effect = lower value 0.0696 | locus YOR070C, strain gyp1, stronger effect = lower value 0.0608 | locus YOR080W, strain dia2, stronger effect = lower value 0.114 | locus YOR083W, strain WHI5, stronger effect = lower value 0.0702 | locus YOR106W, strain vam3, stronger effect = lower value 0.0684 | locus YOR231W, strain MKK1, stronger effect = lower value 0.111 | locus YOR265W, strain rbl2, stronger effect = lower value 0.0588 | locus YOR270C, strain vph1, stronger effect = lower value 0.124 | locus YOR290C, strain snf2, stronger effect = lower value 0.842 | locus YPL051W, strain arl3, stronger effect = lower value 0.0626 | locus YPL078C, strain atp4, stronger effect = lower value 0.41 | locus YPL106C, strain sse1, stronger effect = lower value 0.0998 | locus YPL240C, strain hsp82, stronger effect = lower value 0.0586 | locus YPL256C, strain CLN2, stronger effect = lower value 0.128

Nc1ccc2c3c(cccc13)C(=O)NC2=O
inactive: [1] 0.997 | locus YCL061C, strain MRC1 (second series), stronger effect = lower value 1 | [2] 0.998 | [3] 0.981 | [4] 0.995 | locus YNL128W, strain TEP1, stronger effect = lower value 0.988 | [5] 0.999 | [6] 1.01 | [7] 0.985 | [8] 0.965 | locus YPL055C, strain LGE1, stronger effect = lower value 1.01
